# TDP1 inh: qHTS Assay for Inhibitors of Tyrosyl-DNA Phosphodiesterase (TDP1). Tyrosyl-DNA phosphodiesterase 1 (Homo sapiens), Q9NUW8. recombinant TDP1, AlphaScreen DNA substrate cleavage. Potency, µM (highest dose often 130 µM), inactives show top-dose activity change, negative = inhibition, most hits filed as inhibitors. 0.28% of 350,000 active. AID 485290, 2010; note: % is set by controls: 0 for no effect and ±100 for the full control effect; nearly all actives have a fitted effect of over 40% in size
# Target sequence (Q9NUW8 whole entry, looked up): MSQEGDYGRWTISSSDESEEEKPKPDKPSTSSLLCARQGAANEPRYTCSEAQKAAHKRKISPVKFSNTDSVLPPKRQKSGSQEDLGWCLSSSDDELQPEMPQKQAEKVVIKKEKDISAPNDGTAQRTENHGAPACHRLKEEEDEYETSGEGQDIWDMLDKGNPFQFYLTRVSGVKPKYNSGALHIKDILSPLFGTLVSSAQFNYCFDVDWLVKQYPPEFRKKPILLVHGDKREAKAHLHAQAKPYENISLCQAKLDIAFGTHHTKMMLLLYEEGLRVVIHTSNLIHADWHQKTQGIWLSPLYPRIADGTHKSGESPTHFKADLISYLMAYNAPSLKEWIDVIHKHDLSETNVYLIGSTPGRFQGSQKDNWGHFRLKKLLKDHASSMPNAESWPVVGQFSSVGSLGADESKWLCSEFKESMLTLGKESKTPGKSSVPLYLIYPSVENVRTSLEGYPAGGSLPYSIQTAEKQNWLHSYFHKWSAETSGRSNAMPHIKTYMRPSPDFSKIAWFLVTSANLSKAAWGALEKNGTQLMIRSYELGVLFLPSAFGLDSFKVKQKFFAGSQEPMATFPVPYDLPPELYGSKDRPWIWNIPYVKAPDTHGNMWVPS
#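 Compounds were preincubated with Tdp1 (1 nM final) for 15 min at room temperature before substrate (15 nM final) started a 5 min reaction; beads (10 ug/ml final) were then added for 10 min before AlphaScreen detection.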
# ClpP mod: qHTS Assay for Activators of ClpP. ATP-dependent Clp protease proteolytic subunit (Bacillus subtilis (strain 168)), P80244. purified B. subtilis ClpP, FRET peptide cleavage, 20 min. Potency, µM (doses to about 57.5 µM), inactives show top-dose activity change, negative = active. 1.9% of 340,000 active. AID 651965, 2013; active = well fitted falling curve with a large enough effect; inconclusive = small, poorly fitted or top-dose-only effect; inactive = no such curve, though single readings can be large or run the other way; note: the source files actives as falling curves though it sought activators and does not explain the sign; nearly all actives have a fitted effect of over 65% in size
#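 Purified B. subtilis ClpP, 10 microg/mL final in Tris/HCl pH8 with KCl, BSA, glycerol and Tween-20, cleaved an Abz/nitrotyrosine-quenched decapeptide. Fluorescence (ex 320, em 430) was read at 0 and 20 min at room temperature. Delta was normalized to 5.8 microM ADEP and DMSO/no-enzyme controls.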
# TDP1 cell CPT: qHTS for Inhibitors of human tyrosyl-DNA phosphodiesterase 1 (TDP1): qHTS in cells in presence of CPT; chicken DT40 Tdp1-/-;hTDP1 cells + 20 nM CPT, ATP luminescence, 48 h; Potency, µM (highest dose often 46.2 µM), inactives show at the top dose activity change, negative = growth inhibition, actives largely listed as inhibitors; 12% of 420,000 active; AID 686979, 2013; note: % is set by controls: 0 for no effect and ±100 for the full control effect; nearly all actives have a fitted effect of over 55% in size
#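 Cell growth measured by CellTiter-Glo luminescence after a minimum 48 h, 37 C compound exposure with 20 nM CPT in Tdp1-knockout DT40 cells stably expressing hTDP1, seeded 400/well; qHTS titration format.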
# DT40 TDP1 no CPT: qHTS for Inhibitors of human tyrosyl-DNA phosphodiesterase 1 (TDP1): qHTS in cells in absence of CPT; Potency, µM (doses to about 46.2 µM), without a hit: at the top dose activity change, negative = growth inhibition, actives largely listed as inhibitors; 15% of 420,000 active; AID 686978, 2013; DT40 Tdp1-/- hTDP1 cells, no CPT, ATP luminescence, 48 h; note: % is set by controls: 0 for no effect and ±100 for the full control effect; nearly all actives have a fitted effect of over 55% in size
#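 No-CPT arm: Tdp1-/-;hTDP1 DT40 cells (400/well) plus compounds, incubated ≥48 hr at 37 °C. Readout CellTiter-Glo luminescence.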
# Active calls of the source: *; ? = inconclusive; . = not tested or not shown; [ ] = remark or other dose. An excerpt weighted towards active compounds, which were near 17% of everything screened. Unless noted, calls come from the whole dose curve; as a rule, active = well fitted curve in the direction sought with a large enough effect; inconclusive = small, poorly fitted or top-dose-only effect, or another doubt; inactive = no such curve, though single readings can be large; an effect the other way counts as inactive or inconclusive. Potency is the fitted concentration of half-maximal effect.
SMILES,TDP1 inh,ClpP mod,TDP1 cell CPT,DT40 TDP1 no CPT
Cn1c2ccc(F)cc2c2ncn(Cc3ccccn3)c(=O)c21,3%,0%,4%,-8%
Cc1ccccc1-c1nc(CN2CCCC(C(=O)NCc3cccnc3)C2)c(C)o1 (stereo unspecified),5%,-2%,23µM*,16µM*
CC(C)Cn1c(N)c(C(=O)CSc2ccccc2)c(=O)n(C)c1=O,0%,4%,16µM*,8.2µM*
Cc1cc2cc(C=O)c(Cl)nc2cc1C,5%,-3%,?,18µM*
COc1ccc(NC(=O)c2cc(C3CCCCN3S(=O)(=O)c3ccccc3)on2)c(C)c1 (stereo unspecified),.,0%,?,8.2µM*
Cc1nn(-c2ccccc2)c2nc(N)c(C#N)c(-c3ccc(F)cc3)c12,-8%,?,18µM*,26µM*
COc1ccc(C2Nc3ccccc3C(=O)N2C2CCCCC2)cc1 (stereo unspecified),1%,4%,?,?
CN1CCN(c2ncc3nc(-c4cccs4)c(=O)n(CCC#N)c3n2)CC1,.,.,-88%,?
CCN1CCN(S(=O)(=O)c2ccc(Cl)c(C(=O)Nc3ccccc3N3CCCCC3)c2)CC1,4%,.,16µM*,26µM*
COc1ccc(-c2onc(C)c2-c2cscn2)c(O)c1,3%,.,6%,-1%
O=C(CC12CC3CC(CC(C3)C1)C2)N/N=C\c1ccc[nH]1,3%,.,6%,-15%
COc1cc(NC(=S)N2CCN(c3ccccn3)CC2)c(OC)cc1Cl,-5%,-17%,-14%,?
COc1cccc(CCN2C(=O)CCC3=C2CCC3=O)c1,.,0%,-22%,-7%
Cc1nc(N2CCCC2)c2c(C(=O)Nc3cccc(C)c3C)c(C)oc2n1,-2%,2%,2%,-13%
Cc1ccc(Nc2c([N+](=O)[O-])c(=O)oc3ccccc23)cc1,6%,-1%,?,12µM*
COc1cc(OC)c2nc(-c3cc4c(c(OC)c3)OCCN(Cc3cn(C)nc3C)C4)cc(C)c2c1,.,.,-6%[9.04 µM],?
COc1cccc(/C=C/c2ccc3ccccc3[n+]2C)c1OC,.,4%,?,?
CC(=O)c1ccc(C(=O)NCC2Cc3cccc(-c4ncccn4)c3O2)cc1 (stereo unspecified),.,.,3%[9.04 µM],-24%
CCCc1nnc(NC(=O)CCC(=O)NC2CCCCCC2)s1,0%,0%,-4%,8%
COC(=O)c1ccc(C2CC(=O)NC3=C2C(=O)CCC3)cc1 (stereo unspecified),5%,-1%,-13%,-20%
CC1=C(C(=O)Nc2cccc(C)c2C)C2(CCCCC2)OC1=O,-2%,0%,-21%,-11%
COCCCNc1ccn2nc(-c3ccc(OCc4ccccc4)cc3)cc2n1,.,5%,16µM*,?
CCCCC(=O)N1CCCC(c2nc(-c3cccc(OC)c3)no2)C1 (stereo unspecified),-3%,1%,?,15µM*
OCC1(Cc2ccccc2)CCN(Cc2ccc(C(F)(F)F)cc2)CC1,0%,3%,23µM*,18µM*
COc1cc(NC(=O)C(Cc2ccccc2)NS(=O)(=O)c2cccc3nsnc23)cc(OC)c1 (stereo unspecified),5%,-2%,16µM*,16µM*
SMILES,TDP1 inh,ClpP mod,TDP1 cell CPT,DT40 TDP1 no CPT
O=[N+]([O-])c1ccc(Sc2ncccn2)c([N+](=O)[O-])c1,5%,.,0.82µM*,0.92µM*
OC[C@@H]1CN(CCN2CCOCC2)C[C@H](n2cnc3c(NC4CC4)ncnc32)O1,.,-1%,-8%,-6%
COc1ccccc1CNC(=O)CCC1N=C2c3ccccc3N=C(SCc3ccccc3Cl)N2C1=O (stereo unspecified),3%,-16%,?,?
O=C1CC(c2nc3ccccc3n2CCCCOc2ccccc2)CN1c1ccccc1Cl (stereo unspecified),5%,-9%,10µM*,15µM*
CCOC(=O)N1CCC(NC(=O)c2cccc3c2C(=O)N(c2ccc(OC)cc2)C3)CC1,.,0%,15µM*,?
CCC(=O)N1CCc2cc(CNC(=O)Cc3ccc(F)cc3)ccc21,-1%,-1%,-24%,-27%
C=C1CCN(c2ccc(C(=O)NCc3ccc(C)cc3)cc2[N+](=O)[O-])CC1,.,-1%,-24%,-12%
COc1ccc(NC(=O)Nc2cccc(OCc3cc(=O)n4cccc(C)c4n3)c2)c(OC)c1,-3%,-4%,?,13µM*
CC(=O)c1cccc(NC(=O)c2oc3c(c2C)-c2nn(Cc4ccc(Cl)cc4)cc2CC3)c1,8%,-15%,?,26µM*
CC1C(=O)N(Cc2cn(CC3CCCCC3)nn2)CCS(=O)(=O)N1Cc1ccc(-c2ccc(Cl)cc2)cc1 (stereo unspecified),.,-4%,16µM*,8.2µM*
COc1ccc(S(=O)(=O)N2CCOCC2)cc1NC(=O)CSc1nnc(C2CC2)n1C,-1%,-2%,21%,2%
COc1cc(/C=C/C(=O)NCc2ccccn2)cc(OC)c1OC,3%,25µM*,3%,11%
Cc1noc(C)c1S(=O)(=O)N(C)C[C@H]1Oc2c(cccc2N(C)C)C(=O)N([C@H](C)CO)C[C@@H]1C,100µM*,-3%,-18%,?
C=C(C)C(=O)Nc1cccc(C2=NOC3(C2)C[C@@H](C(N)=O)N(C(=O)c2ccc(Cl)cc2)C3)c1 (stereo partly specified),13µM*,-1%,6%,-6%
O=C(c1ccc(N2CCN(C(=O)c3cccc(F)c3)CC2)cc1)c1cccc(F)c1,10%,-2%,16µM*,?
CCn1c(SCC(=O)N2CC(C)OC(C)C2)nc2c([nH]c3ccccc32)c1=O (stereo unspecified),0%,-10%,-29%,?
COc1ccc(C(=O)Nc2nc(-c3nnn(-c4ccc(F)cc4F)c3C)ns2)cc1,0%,-16%,15µM*,13µM*
CCOc1ccc(NCc2cccn2-c2nnc(N3CCC(C(=O)NCCCN4CCCCC4CC)CC3)s2)cc1 (stereo unspecified),14%,2%,?,?
CC(=O)n1cc([C@H]2C=C(C(=O)NCc3ccccc3)O[C@@H](OCc3ccc(CO)cc3)C2)c2ccccc21,8%,-1%,5.8µM*,3.3µM*
CN(C)CCCN(C(=O)c1ccc(S(=O)(=O)N2CCCC2)cc1)c1nc2c(F)cc(F)cc2s1,0%,.,4%,-24%
O=C(c1ccco1)N1CCN(c2ccc(F)cc2)CC1,5%,0%,?,-26%
N#CC1C(C#N)N2CCCN2C1c1ccc(Cl)cc1 (stereo unspecified),-2%,1%,8.2µM*,7.3µM*
O=C(CN1CCCC1)N1c2ccccc2Sc2ccc(C(F)(F)F)cc21,10%,-3%,?,?
CCOc1ccc(OCC)c(-c2c(=O)n(OCc3ccccc3Br)c3ccccc3[n+]2[O-])c1,2%,0%,10µM*,8.9µM*
COc1ccc(-c2cnc3c(NC=O)cc(-c4ccccc4)cn23)cc1OC,.,-18%,0.92µM*,0.92µM*
Fc1ccc(C(OCCCc2cnc[nH]2)c2ccc(F)cc2)cc1,16%[56.1 µM],.,.,.

# Screening results from PubChem.
